According to PubChem BioAssay (NCATS):
Several values for one entry are separate records, joined by “and”; a condition that tells them apart may be missing. Equal entries are not always repeated. Results filed as inconclusive are left out. A number with no mark means an inactive call. Activity calls are given as the source filed them. Calls come from the whole dose curve; as a rule, active = well fitted curve in the direction sought with a large enough effect; inconclusive = small, poorly fitted or top-dose-only effect, or another doubt; inactive = no such curve, though single readings can be large; an effect the other way counts as inactive or inconclusive.

How the values were obtained:
[1] = tested on: CRL-7250; assay: Cytotoxic Profiling of Annotated Libraries Using Quantitative High-Throughput Screening (AID 1296008); settings: Five cell lines viability, CellTiter-Glo ATP luminescence, 48-72 h; max response: hits give low values; note: nearly all actives have a fitted effect of over 60% in size; for max response: % is set by controls: 0 for no effect and ±100 for the full control effect
Outline: (§1)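 Cytotoxicity was measured as CellTiter-Glo ATP luminescence, read after 10 min at room temperature. Compound treatment of the cells lasted 48 or 72 hr at 37 degrees Celsius in a qHTS format.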

[2] = tested on: HEK293; assay: as above; settings: Five cell lines viability, CellTiter-Glo ATP luminescence, 48-72 h; max response: hits give low values
Outline: as §1

[3] = tested on: HaCat; assay: as above; settings: Five cell lines viability, CellTiter-Glo ATP luminescence, 48-72 h; max response: hits give low values
Outline: as §1

[4] = tested on: KB-3-1; assay: as above; settings: Five cell lines viability, CellTiter-Glo ATP luminescence, 48-72 h; max response: hits give low values
Outline: as §1

[5] = tested on: NIH3T3; assay: as above; settings: Five cell lines viability, CellTiter-Glo ATP luminescence, 48-72 h; max response: hits give low values
Outline: as §1

[6] = tested on: MCC-13; assay: qHTS assay to identify novel small-molecules to repurpose for Merkel cell carcinoma treatment (AID 1296009); settings: MCC and control cell lines, CellTiter-Glo viability, 72 h; series mostly up to 46 µM; note: nearly all actives have a fitted effect of over 60% in size
Outline: (§2)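 72 hr, 37 degree celsius; NPC 8-pt / MIPE 11-pt dose response; compound pinned in DMSO; CellTiter-Glo, 10 min RT, luminescence; normalized to no-cell and DMSO controls.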

[7] = tested on: MCC-26; assay: as above; settings: MCC and control cell lines, CellTiter-Glo viability, 72 h; series mostly up to 46 µM
Outline: as §2

[8] = tested on: MKL-1; assay: as above; settings: MCC and control cell lines, CellTiter-Glo viability, 72 h; series mostly up to 46 µM
Outline: as §2

[9] = tested on: MKL-2; assay: as above; settings: MCC and control cell lines, CellTiter-Glo viability, 72 h; series mostly up to 46 µM
Outline: as §2

[10] = tested on: UISO; assay: as above; settings: MCC and control cell lines, CellTiter-Glo viability, 72 h; series mostly up to 46 µM
Outline: as §2

[11] = tested on: WaGa; assay: as above; settings: MCC and control cell lines, CellTiter-Glo viability, 72 h; series mostly up to 46 µM
Outline: as §2

[12] = tested on: TAB113; assay: qHTS profiling for inhibitors of Plasmodium falciparum proliferation (AID 504749); note: nearly all actives have a fitted effect of over 60% in size; settings: P. falciparum in erythrocytes, SYBR Green DNA, 72 h; series mostly up to 28.7 µM
Outline: (§3)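 Infected RBCs, 0.3% parasitemia/2.5% Hct final; cpd 72 h, 37 C, 5% CO2; lysis buffer with saponin/triton/SYBR Green I, o/n RT dark; FI 485/535; norm. to artemisinin (0.29 uM) and DMSO.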

[13] = tested on: TAB165; assay: as above; settings: P. falciparum in erythrocytes, SYBR Green DNA, 72 h; series mostly up to 28.7 µM
Outline: as §3

[14] = tested on: NIH3T3; assay: qHTS assay to identify novel small-molecules to repurpose for Merkel cell carcinoma treatment (AID 1296009); settings: MCC and control cell lines, CellTiter-Glo viability, 72 h; series mostly up to 44.8 µM; note: nearly all actives have a fitted effect of over 60% in size
Outline: as §2

[15] = tested on: C33A; assay: Primary qHTS to identify gynecologic anti-cancer compounds using libraries of approved drugs and bioactive compounds (AID 1345084); settings: Gynecologic cancer cell panel viability, ATPlite luminescence, 48 h; series mostly up to 57.5 µM; note: nearly all actives have a fitted effect of over 55% in size
Outline: (§4)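 In this quantitative HTS, cell killing is estimated from loss of ATP-dependent luciferase light. Cells see five compound concentrations over a 48 h exposure.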

[16] = tested on: CAOV3; assay: as above; settings: Gynecologic cancer cell panel viability, ATPlite luminescence, 48 h; series mostly up to 57.5 µM
Outline: as §4

[17] = tested on: CASKI; assay: as above; settings: Gynecologic cancer cell panel viability, ATPlite luminescence, 48 h; series mostly up to 57.5 µM
Outline: as §4

[18] = tested on: W2; assay: qHTS profiling for inhibitors of Plasmodium falciparum proliferation (AID 504749); note: nearly all actives have a fitted effect of over 60% in size; settings: P. falciparum in erythrocytes, SYBR Green DNA, 72 h; series mostly up to 28.7 µM
Outline: as §3

[19] = tested on: HEK293T; assay: qHTS assay to identify novel small-molecules to repurpose for Merkel cell carcinoma treatment (AID 1296009); settings: MCC and control cell lines, CellTiter-Glo viability, 72 h; at 44.8 µM (top of the series) unless noted; note: nearly all actives have a fitted effect of over 60% in size
Outline: as §2
Potency is the fitted concentration of half-maximal effect.

COc1cc(Cl)cn2c(-c3cccc(NC4CNC4)n3)cnc12
max response [1]: -2.6%
max response [2]: -13.3%
max response [3]: -3.22%
max response [4]: -0.178%
max response [5]: 4.3%
Potency [6]: inactive
Potency [7]: inactive
Potency [8]: inactive
Potency [9]: inactive
Potency [10]: inactive
Potency [11]: inactive

CC[C@H](C=C[C@@H](C)[C@H]1CC[C@H]2[C@@H]3CC=C4C[C@@H](O)CC[C@]4(C)[C@@H]3CC[C@]12C)C(C)C
max response [1]: -16.3%
max response [2]: 3.5%
max response [3]: -3.88%
max response [4]: 2.61%
max response [5]: 3.97%
Potency [6]: inactive
Potency [7]: inactive
Potency [8]: inactive
Potency [9]: inactive
Potency [10]: inactive
Potency [11]: inactive

CN1CCN2c3ncccc3Cc3ccccc3C2C1 (stereo unspecified)
Potency [12]: inactive
Potency [13]: inactive
max response [1]: -0.363%
max response [2]: -5%
max response [3]: -6.78%
max response [4]: -7.74% and 1.92%
outcome [5]: inactive
Potency [6]: inactive
Potency [7]: inactive
Potency [8]: inactive
Potency [9]: inactive
Potency [14]: inactive
Potency [10]: inactive
Potency [11]: inactive

FC(F)(F)c1ccc(C=Cc2nc(COc3ccc(CCCCn4ccnn4)cc3)co2)cc1
Potency [1]: 0.0132 µM (active)
max response [2]: -116%
Potency [3]: 7.43 µM (active)
max response [4]: -26.9%
max response [5]: -14.8%
Potency [6]: 10.5 µM (active)
Potency [8]: 0.0235 µM (active)
Potency [10]: 0.0264 µM (active)
Potency [11]: 0.0047 µM (active)

O[C@@H](COc1cccc2ncccc12)CN1CCN(C2c3ccccc3[C@@H]3[C@H](c4ccccc42)C3(F)F)CC1 (stereo partly specified)
outcome [1]: inactive
Potency [2]: 10.6 µM (active) and 18.4 µM (active)
max response [3]: -3.25%
max response [4]: 2.31%
outcome [5]: inactive
Potency [6]: inactive
Potency [7]: inactive
Potency [14]: inactive
Potency [15]: inactive
Potency [16]: inactive
Potency [17]: inactive

CNC(=O)[C@H](CC1=CN=C2C=CCC=C12)NC(=O)[C@@H](CC(=O)NO)CC(C)C
max response [1]: -4.69%
max response [2]: 4.44%
max response [3]: -12.2%
max response [4]: 8.99%
max response [5]: -0.494%
Potency [6]: inactive
Potency [7]: inactive
Potency [8]: 0.296 µM (active)
Potency [9]: 0.264 µM (active)
Potency [11]: 0.296 µM (active)

O=c1[nH]c(=O)n([C@H]2C[C@@H](O)[C@@H](CO)O2)cc1I
max response [1]: -2.59%
max response [2]: -22.9%
max response [3]: 1.35%
outcome [4]: inactive
max response [5]: 3.2%
Potency [6]: inactive
Potency [7]: inactive
Potency [8]: inactive
Potency [9]: inactive
Potency [11]: inactive

CC[C@H](C)C(=O)O[C@H]1C[C@H](O)C=C2C=C[C@H](C)[C@H](CC[C@@H](O)C[C@@H](O)CC(=O)O)[C@H]21
max response [1]: -6.33%
max response [2]: 0.44%
max response [3]: -9.82%
max response [4]: 7.09% and -6.87%
max response [5]: -3.34%
Potency [6]: inactive
Potency [7]: inactive
Potency [8]: inactive
Potency [9]: inactive
Potency [10]: inactive
Potency [11]: inactive

O=C1C(CCC(O)c2ccc(F)cc2)C(c2ccc(O)cc2)N1c1ccc(F)cc1 (stereo unspecified)
Potency [12]: inactive
Potency [13]: inactive
Potency [18]: inactive
max response [1]: -5.06%
outcome [2]: inactive
max response [3]: 3.02%
max response [4]: -2.23%
max response [5]: 1.16%
outcome [19]: inactive
Potency [6]: inactive
Potency [7]: inactive
Potency [8]: inactive
Potency [9]: inactive
Potency [10]: inactive
Potency [11]: inactive

CCc1cccc(CC)c1NC(=O)N1Cc2[nH]nc(NC(=O)c3ccc(N4CCN(C)CC4)cc3)c2C1
Potency [1]: 16.6 µM (active) and 10.3 µM (active)
Potency [2]: 8.2 µM (active)
Potency [3]: 26.4 µM (active) and 18.4 µM (active)
Potency [4]: 7.43 µM (active) and 4.61 µM (active)
Potency [5]: 13.2 µM (active)
Potency [6]: inactive
Potency [7]: 20.9 µM (active)
Potency [9]: inactive
Potency [10]: inactive
Potency [15]: inactive

C[C@H]1COC2=C1C(=O)C(=O)c1c2ccc2c1CCCC2(C)C
max response [1]: -3.27%
max response [2]: -0.441%
max response [3]: 3.37%
max response [4]: -1.52%
outcome [5]: inactive
Potency [6]: inactive
Potency [7]: inactive
Potency [8]: inactive
Potency [9]: inactive
Potency [14]: inactive
Potency [10]: inactive
Potency [11]: inactive

CC1(COc2ccc3c(c2)ncn3-c2ccc3cccc(N4CCC(N)CC4)c3n2)COC1
Potency [1]: 11.6 µM (active)
Potency [2]: 7.43 µM (active) and 8.2 µM (active)
Potency [3]: 20.6 µM (active)
Potency [4]: 5900 nM (active)
Potency [5]: 2.96 µM (active)
Potency [6]: 18.7 µM (active)
Potency [9]: 18.7 µM (active)

N#CC1(c2cccc(C(=O)Nc3cc(Oc4ccc5nc(NC(=O)C6CC6)sc5n4)ccc3F)c2Cl)CC1
Potency [1]: 5.17 µM (active)
Potency [2]: 13.2 µM (active) and 6.51 µM (active)
Potency [3]: 26.4 µM (active) and 20.6 µM (active)
max response [4]: -20.5% and -13.3%
Potency [5]: 3.32 µM (active) and 3.26 µM (active)
Potency [6]: 16.6 µM (active)
Potency [7]: 11.8 µM (active)
Potency [8]: inactive
Potency [9]: inactive
Potency [15]: inactive
Potency [16]: 11.2 µM (active)

COc1cc(C=CC(=O)O)ccc1O
max response [1]: 1.23%
max response [2]: -0.866%
max response [3]: -11.1%
max response [4]: 4.21%
outcome [5]: inactive
Potency [6]: inactive
Potency [7]: inactive
Potency [8]: inactive
Potency [9]: inactive
Potency [14]: inactive
Potency [10]: inactive
Potency [11]: inactive

CC(C)CN(C[C@H](O)[C@H](Cc1ccccc1)NC(=O)O[C@H]1CCOC1)S(=O)(=O)c1ccc(N)cc1
max response [1]: 0.909%
max response [2]: -14.4%
max response [3]: -15.1%
outcome [4]: inactive
max response [5]: 1.75%
Potency [6]: inactive
Potency [7]: inactive
Potency [8]: inactive
Potency [9]: inactive
Potency [10]: inactive
Potency [11]: inactive

CC(C)[C@H](O)C(=O)N[C@@H](C)C(=O)N[C@@H]1C(=O)N(C)CCc2ccccc21
max response [1]: -12.5%
max response [2]: -11.6%
max response [3]: 1.12%
max response [4]: -11.2%
max response [5]: -3.15%
Potency [6]: inactive
Potency [7]: inactive
Potency [8]: inactive
Potency [9]: inactive
Potency [10]: inactive
Potency [11]: inactive

COC(=O)[C@H](c1ccccc1Cl)N1CCc2sccc2C1
max response [1]: -2.92%
max response [2]: 3.92%
max response [3]: -12%
outcome [4]: inactive
max response [5]: -0.568%
Potency [6]: inactive
Potency [7]: inactive
Potency [8]: inactive
Potency [9]: inactive
Potency [10]: inactive
Potency [11]: inactive

CC[C@@H]([C@H](C)O)n1ncn(-c2ccc(N3CCN(c4ccc(OCC5CO[C@@](Cn6cncn6)(c6ccc(F)cc6F)C5)cc4)CC3)cc2)c1=O (stereo partly specified)
max response [1]: -19.5%
Potency [2]: 14.8 µM (active)
max response [3]: -20.3%
max response [4]: -2.24%
max response [5]: -23.9%
Potency [6]: inactive
Potency [7]: inactive
Potency [8]: inactive
Potency [9]: inactive
Potency [10]: inactive
Potency [11]: inactive

CC(NCCc1ccc(O)cc1)C(O)c1ccc(O)cc1 (stereo unspecified)
max response [1]: -0.502%
max response [2]: 3.14%
max response [3]: -0.381%
max response [4]: -1.97%
outcome [5]: inactive
Potency [6]: inactive
Potency [7]: inactive
Potency [8]: inactive
Potency [9]: inactive
Potency [14]: inactive
Potency [10]: inactive
Potency [11]: inactive

CC[C@]1(O)C[C@H]2CN(CCC3=c4ccccc4=N[C]3[C@@](C(=O)OC)(c3cc4c(cc3OC)N(C)[C@H]3[C@@](O)(C(N)=O)[C@H](O)[C@]5(CC)C=CCN6CC[C@]43[C@@H]65)C2)C1
Potency [1]: 0.0935 µM (active)
Potency [2]: 0.0166 µM (active)
max response [3]: -10.4%
Potency [4]: 5.9 nM (active)
Potency [8]: 0.0037 µM (active)
Potency [9]: 0.0469 µM (active)

COc1c(C)c2c(c(O)c1CC=C(C)CCC(=O)OCCN1CCOCC1)C(=O)OC2
Potency [12]: 5.01 µM (active)
Potency [13]: 5.01 µM (active)
Potency [18]: 6.01 µM (active)
Potency [1]: 3.32 µM (active)
Potency [2]: 3.72 µM (active)
max response [3]: -7.64%
Potency [5]: 5.26 µM (active)
Potency [9]: 1.32 µM (active)
Potency [11]: 2.64 µM (active)

Cc1ccc(C(=O)N(CCCN)[C@@H](c2nc3cc(Cl)ccc3c(=O)n2Cc2ccccc2)C(C)C)cc1
max response [1]: -35.4%
max response [2]: -91.6%
Potency [4]: 0.8 nM (active)
max response [5]: -42.8%
Potency [6]: 0.0296 µM (active)
Potency [10]: inactive
